Source: PubChem BioAssay
Calls of active or inactive are those of the source.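 Rule for the calls, unless noted: active = hit in primary screen, with calcium signal over 5 SD above buffer well mean in both duplicates; inactive = the rest.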

assay: nonspecific calcium rise without TRPC4 – cell-based, HEK293 mu-opioid receptor line, counter-screen for TRPC4 activator project, confirmation (AID 449723); conditions: HEK293 mu-opioid cells, Fluo-4 calcium fluorescence, at 10 µM;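 note: counter screen cells carry the mu-opioid receptor alone and lack TRPC4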

Structure (SMILES) | outcome
CCC(O)(c1ccc(OC)cc1)C(CN1CCOCC1)c1ccccc1 (stereo not given) | inactive
COc1ccc(Nc2cc(C)nc3ccc(OC)cc23)cc1 | inactive
Cc1ccc(C(C)(C)C)cc1S(=O)(=O)Nc1nc2ccccc2nc1Cl | inactive
CN(C)C(CNC(=O)c1ccccc1OCc1ccc(Cl)cc1)c1ccco1 (stereo not given) | inactive
COc1ccc(-c2csc(NC(=O)Cc3cccc4ccccc34)c2C(=O)O)cc1 | inactive
CC1CCN(C(C)C(=O)Nc2ccccc2-c2ccccc2)CC1 (stereo not given) | inactive
O=c1c2ccccc2nc(SCc2ccccc2)n1CC1CCCO1 (stereo not given) | inactive
CC(=O)Nc1cccc(C(=O)NCC2(N3CCCCC3)CCCCC2)c1 | inactive
Cc1ccn2cc(CCNC(=O)c3ccc(Br)o3)nc2c1 | inactive
CCOc1ccc2ccccc2c1CNCCc1ccc(S(N)(=O)=O)cc1 | inactive
CCc1cccc(OCC(=O)Nc2ccc(C(=O)O)cc2NC(=O)COc2cccc(CC)c2)c1 | inactive
COc1ccc(CN2CCN(C(=O)c3ccc(F)cc3)CC2)c(OC)c1 | inactive
CCOc1ccc(Br)cc1/C=N/O | inactive
CCC1CCCCN1Cc1nc2c(c(=O)n(C)c(=O)n2C)n1Cc1ccccc1 (stereo not given) | inactive
O=C(c1ccc2c(c1)OCO2)C1CCCN(Cc2ccccc2OC(F)F)C1 (stereo not given) | inactive
O=C(Nc1ccccc1N1CCN(C(=O)c2ccccc2)CC1)c1ccc(Br)o1 | inactive
Cc1ccc(C(=O)C2=C(O)C(=O)N(Cc3cccnc3)C2c2ccc(Cl)c(Cl)c2)o1 (stereo not given) | inactive
Cc1cccc(CCN(C(=O)c2snc(C(N)=O)c2N)C(C(=O)NCC2CCCO2)c2ccc(F)cc2)c1 (stereo not given) | inactive
Cc1ccc(NC(=O)c2cc(N3C(=O)C=CC3=O)ccc2N2CCOCC2)cc1 | inactive
Fc1ccccc1Sc1ccccc1CNC1=NCCN1 | inactive

Structure (SMILES) | outcome
CC(C)C(NC(=O)c1ccc(C(C)(C)C)cc1)C(=O)NCC(c1ccccc1)N(C)C (stereo not given) | inactive
COCCn1c(SCC(=O)c2ccccc2)nc2ccccc2c1=O | inactive
COc1ccc(SC[C@H](Cc2ccccc2)N2CCN(C)CCC2=O)cc1 | inactive
O=C(CCCSc1nc2ccccc2[nH]1)NCc1ccccc1Cl | inactive
CCOC(=O)C1(Cc2ccccc2)CCN(CC2CC=CCC2)CC1 (stereo not given) | inactive
CCn1c(NCc2c[nH]c3ccccc23)nc2ccccc21 | inactive
COc1ccc(C(CNC(=O)c2oc3ccc(F)cc3c2C)N2CCCCC2)cc1 (stereo not given) | inactive
CCC(=O)N1CCc2cc(S(=O)(=O)NCCN3CCCCC3CC)ccc21 (stereo not given) | inactive
Nc1cc(N2CCCCC2)c([N+](=O)[O-])cc1Cl | inactive
Cc1c(CCOC(=O)c2cccc([N+](=O)[O-])c2)sc[n+]1CC(=O)c1ccccc1 | inactive
CCOc1cc(CNCCCN2CCOCC2)cc(Br)c1OCc1ccccc1Cl | inactive
Cc1ccc(Sc2ccc(CO)cc2[N+](=O)[O-])cc1 | inactive
Cc1ccc(Cn2c(Cc3ccccc3)nc3ccccc32)cc1 | inactive
CC1CCc2c(sc(/N=C/N(C)C)c2C#N)C1 (stereo not given) | inactive
COc1ccccc1N1CCN(CC(C)N(C(=O)C2CCCCC2)c2ccccn2)CC1 (stereo not given) | inactive
CCN(CC)c1ncnc2scc(C3COc4ccccc4O3)c12 (stereo not given) | inactive
COc1ccc(Sc2nc(-c3ccccc3)ncc2C(=O)O)cc1 | inactive
Cc1cccc(CN2CCCC(C(=O)Nc3ccccc3Oc3cccnc3)C2)c1 (stereo not given) | inactive
Cn1nnnc1SCCNCc1ccccc1OCc1ccc(Cl)cc1 | inactive
O=C(C[n+]1cccc(CNC(=O)c2ccc(OC(F)F)cc2)c1)Nc1ccc(SC(F)F)cc1 | inactive

assay: nonspecific potentiation of DAMGO calcium response – cell-based, HEK293 mu-opioid receptor line, counter-screen for TRPC4 allosteric potentiator project, confirmation (AID 449724;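 active = calcium signal rise more than 3 SD above the low-dose agonist control mean, in both duplicate plates and the primary screen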;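 note: HEK293 cells carrying mu-opioid receptor only with no TRPC4 channel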); conditions: HEK293 mu-opioid receptor cells, Fluo-4 calcium flux, at 10 µM, compound added before EC20 DAMGO stimulus

Structure (SMILES) | outcome
CCC(O)(c1ccc(OC)cc1)C(CN1CCOCC1)c1ccccc1 (stereo not given) | inactive
COc1ccc(Nc2cc(C)nc3ccc(OC)cc23)cc1 | inactive
Cc1ccc(C(C)(C)C)cc1S(=O)(=O)Nc1nc2ccccc2nc1Cl | inactive
CN(C)C(CNC(=O)c1ccccc1OCc1ccc(Cl)cc1)c1ccco1 (stereo not given) | inactive
COc1ccc(-c2csc(NC(=O)Cc3cccc4ccccc34)c2C(=O)O)cc1 | inactive
CC1CCN(C(C)C(=O)Nc2ccccc2-c2ccccc2)CC1 (stereo not given) | inactive
O=c1c2ccccc2nc(SCc2ccccc2)n1CC1CCCO1 (stereo not given) | inactive
CC(=O)Nc1cccc(C(=O)NCC2(N3CCCCC3)CCCCC2)c1 | inactive
Cc1ccn2cc(CCNC(=O)c3ccc(Br)o3)nc2c1 | inactive
CCOc1ccc2ccccc2c1CNCCc1ccc(S(N)(=O)=O)cc1 | inactive
CCc1cccc(OCC(=O)Nc2ccc(C(=O)O)cc2NC(=O)COc2cccc(CC)c2)c1 | inactive
COc1ccc(CN2CCN(C(=O)c3ccc(F)cc3)CC2)c(OC)c1 | inactive
CCOc1ccc(Br)cc1/C=N/O | inactive
CCC1CCCCN1Cc1nc2c(c(=O)n(C)c(=O)n2C)n1Cc1ccccc1 (stereo not given) | inactive
O=C(c1ccc2c(c1)OCO2)C1CCCN(Cc2ccccc2OC(F)F)C1 (stereo not given) | inactive
O=C(Nc1ccccc1N1CCN(C(=O)c2ccccc2)CC1)c1ccc(Br)o1 | inactive
Cc1ccc(C(=O)C2=C(O)C(=O)N(Cc3cccnc3)C2c2ccc(Cl)c(Cl)c2)o1 (stereo not given) | inactive
Cc1cccc(CCN(C(=O)c2snc(C(N)=O)c2N)C(C(=O)NCC2CCCO2)c2ccc(F)cc2)c1 (stereo not given) | inactive
Cc1ccc(NC(=O)c2cc(N3C(=O)C=CC3=O)ccc2N2CCOCC2)cc1 | inactive
Fc1ccccc1Sc1ccccc1CNC1=NCCN1 | inactive

Structure (SMILES) | outcome
CC(C)C(NC(=O)c1ccc(C(C)(C)C)cc1)C(=O)NCC(c1ccccc1)N(C)C (stereo not given) | inactive
COCCn1c(SCC(=O)c2ccccc2)nc2ccccc2c1=O | inactive
COc1ccc(SC[C@H](Cc2ccccc2)N2CCN(C)CCC2=O)cc1 | inactive
O=C(CCCSc1nc2ccccc2[nH]1)NCc1ccccc1Cl | inactive
CCOC(=O)C1(Cc2ccccc2)CCN(CC2CC=CCC2)CC1 (stereo not given) | inactive
CCn1c(NCc2c[nH]c3ccccc23)nc2ccccc21 | inactive
COc1ccc(C(CNC(=O)c2oc3ccc(F)cc3c2C)N2CCCCC2)cc1 (stereo not given) | inactive
CCC(=O)N1CCc2cc(S(=O)(=O)NCCN3CCCCC3CC)ccc21 (stereo not given) | inactive
Nc1cc(N2CCCCC2)c([N+](=O)[O-])cc1Cl | inactive
Cc1c(CCOC(=O)c2cccc([N+](=O)[O-])c2)sc[n+]1CC(=O)c1ccccc1 | inactive
CCOc1cc(CNCCCN2CCOCC2)cc(Br)c1OCc1ccccc1Cl | inactive
Cc1ccc(Sc2ccc(CO)cc2[N+](=O)[O-])cc1 | inactive
Cc1ccc(Cn2c(Cc3ccccc3)nc3ccccc32)cc1 | inactive
CC1CCc2c(sc(/N=C/N(C)C)c2C#N)C1 (stereo not given) | inactive
COc1ccccc1N1CCN(CC(C)N(C(=O)C2CCCCC2)c2ccccn2)CC1 (stereo not given) | inactive
CCN(CC)c1ncnc2scc(C3COc4ccccc4O3)c12 (stereo not given) | inactive
COc1ccc(Sc2nc(-c3ccccc3)ncc2C(=O)O)cc1 | inactive
Cc1cccc(CN2CCCC(C(=O)Nc3ccccc3Oc3cccnc3)C2)c1 (stereo not given) | inactive
Cn1nnnc1SCCNCc1ccccc1OCc1ccc(Cl)cc1 | inactive
O=C(C[n+]1cccc(CNC(=O)c2ccc(OC(F)F)cc2)c1)Nc1ccc(SC(F)F)cc1 | inactive
